From PubChem
CSC inhib – cancer stem cell viability inhibitors, primary screen, luminescence | cancer stem cell-like cells viability | inhibition, % at 7.5 µM | hit rate 1.1% among 300,000; in the data active = inhibition above about 75%; tested in HMLE shEcad cells
MPTP block – mitochondrial permeability transition pore inhibitors, primary screen, biochemical, isolated mouse mitochondria, absorbance; Ca2+ swelling absorbance, 30 min; inhibition, % at 10 µM; hit rate 1.4% among 360,000; AID 602449, 2012;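 active = inhibition of 50% or more, scaled per plate between neutral and stimulator controls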;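 note: 0% = DMSO wells given calcium and 100% = 1 mM EGTA wells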
Calb FLC – C. albicans growth inhibition with fluconazole, primary screen, CaCi-2 strain, Alamar Blue fluorescence; hit rate 0.57% among 300,000; growth inhibition, % (no concentration beside the values); C. albicans CaCi-2 (fluconazole-resistant clinical isolate) + fluconazole, 48 h; AID 1979, 2009;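 active = growth inhibition above about 58% in most replicates, limit read from the data, passing the limit was not always enough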;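 note: all wells also contain fluconazole at 8 µg/ml as a sub-toxic cotreatment; 0% = median of DMSO wells and 100% = median of geldanamycin control wells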
Beta apoptosis – inhibitors of cytokine-induced beta cell apoptosis, primary screen, luminescence | INS-1E cytokine-induced death, ATP luminescence, 48 h; percent of positive-control rescue, neutral wells zero | protection from apoptosis, % (no concentration beside the values) | hit rate 0.8% among 300,000;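 active = Every replicate reaches about 75%, or at least half do and their mean reaches it too, limit read from the data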;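 note: 0% = cytokine-treated negative control wells and 100% = positive control rescue; higher means more ATP so stronger rescue from cytokine killing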
Mdm2 MdmX PPI – inhibitors of human Mdm2-MdmX association, primary screen, cell-based, luminescence, split luciferase, SaOS-2, uHTS; SaOS-2 split-luciferase Mdm2/MdmX complementation; inhibition, % at 8 µM; hit rate 3% among 330,000; AID 485346, 2010;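 active = inhibition of at least 50% at 8 µM in the primary screen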
Target sequence (O15151 whole entry, looked up): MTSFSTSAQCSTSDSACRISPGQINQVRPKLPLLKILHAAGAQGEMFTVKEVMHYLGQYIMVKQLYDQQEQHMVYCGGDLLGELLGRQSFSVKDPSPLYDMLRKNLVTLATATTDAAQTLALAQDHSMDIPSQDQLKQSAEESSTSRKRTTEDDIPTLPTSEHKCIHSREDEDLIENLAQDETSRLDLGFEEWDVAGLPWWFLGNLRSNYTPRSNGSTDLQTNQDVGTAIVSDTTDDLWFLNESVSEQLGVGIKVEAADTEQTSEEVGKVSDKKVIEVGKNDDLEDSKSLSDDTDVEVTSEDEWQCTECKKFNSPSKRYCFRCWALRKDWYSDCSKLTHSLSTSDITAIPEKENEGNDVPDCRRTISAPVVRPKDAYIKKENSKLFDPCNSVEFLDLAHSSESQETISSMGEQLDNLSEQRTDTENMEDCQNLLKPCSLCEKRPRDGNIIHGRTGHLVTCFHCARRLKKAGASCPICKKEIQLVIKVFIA
Target sequence (Q00987 whole entry, looked up): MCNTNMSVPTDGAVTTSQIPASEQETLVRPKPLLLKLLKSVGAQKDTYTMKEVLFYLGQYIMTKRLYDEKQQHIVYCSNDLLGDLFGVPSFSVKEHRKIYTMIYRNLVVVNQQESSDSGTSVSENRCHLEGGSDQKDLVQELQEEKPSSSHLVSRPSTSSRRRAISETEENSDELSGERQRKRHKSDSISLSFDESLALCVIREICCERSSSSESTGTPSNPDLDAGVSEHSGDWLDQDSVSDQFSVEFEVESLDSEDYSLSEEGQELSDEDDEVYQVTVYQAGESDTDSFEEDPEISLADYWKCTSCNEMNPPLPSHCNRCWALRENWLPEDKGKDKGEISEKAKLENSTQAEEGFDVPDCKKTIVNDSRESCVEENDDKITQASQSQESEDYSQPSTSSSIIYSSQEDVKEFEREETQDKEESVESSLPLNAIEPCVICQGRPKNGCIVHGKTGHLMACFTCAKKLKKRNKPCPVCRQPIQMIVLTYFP
Mdm2 MdmX conf – Mdm2-MdmX complex disruptors, retested hits, confirmation, luminescence, single concentration. inhibition, % at 8 µM. shares compounds with Mdm2 MdmX PPI. hit rate 55% among 10,000. Mdm2-MdmX binding, luminescent assay; in the data active = inhibition above about 40%
FLuc counter – full-length luciferase signal inhibition, confirmation, counter-screen for Mdm2/MdmX interaction inhibitor project, cell-based, single concentration, SaOS-2; AID 504607, 2011; SaOS-2 full-length luciferase counterscreen, luminescence; inhibition, % at 8 µM; shares compounds with Mdm2 MdmX PPI; hit rate 77% among 6,200;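 active = mean inhibition at 8 µM reaching about 37%, which flags the compound as non-specific, limit read from the data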;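 note: p53-null SaOS-2 cells with luciferase driven by a doxycycline-inducible promoter; compound on cells about two nights before reading with doxycycline added after day one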
Starred values were filed as active, the others as inactive. Only some compounds are listed: those with a hit (about 4.8% of all), similar ones and a draw of the others.

For CCCCCCN(C(=O)CCl)c1ccccc1 the results were CSC inhib 12, MPTP block 2, Calb FLC 4, Beta apoptosis 32, Mdm2 MdmX PPI 98*, Mdm2 MdmX conf 92* and FLuc counter 22.
For COc1ccc(/C=C/C(=O)Nc2ccccc2C(=O)O)cc1 the results were CSC inhib 7, MPTP block 1, Calb FLC -3, Beta apoptosis 10 and Mdm2 MdmX PPI -69.
`COc1ccc(C2CCc3cc4c(cc3C2=NO)OCO4)cc1OC` (configuration not stated) gave MPTP block 5.
`COc1ccc(NC(C)C(=O)Nc2cc(C(F)(F)F)ccc2N2CCOCC2)c(OC)c1` (configuration not stated) gave CSC inhib 11, MPTP block 1, Calb FLC inconclusive, Beta apoptosis -4, Mdm2 MdmX PPI 57* and Mdm2 MdmX conf 21.
CCc1ccc(NC(=O)Cn2c(=O)c3cccn3c3ccccc32)cc1 was read as CSC inhib 20, MPTP block -1, Calb FLC -4, Beta apoptosis 20, Mdm2 MdmX PPI 66*, Mdm2 MdmX conf 61* and FLuc counter 55*.
Screening CNC(=O)c1c(NC(=O)c2ccc(S(=O)(=O)N(C)c3ccccc3)cc2)sc2c1CCN(C(C)C)C2 returned CSC inhib 42, Calb FLC -3, Beta apoptosis -4 and Mdm2 MdmX PPI 9.
For COc1ccccc1N1CCN(S(=O)(=O)c2ccc(-c3cnc(C4CC4)o3)cc2)CC1 the results were CSC inhib -3, MPTP block -2, Calb FLC 1, Beta apoptosis 5 and Mdm2 MdmX PPI 26.
O=C(Nc1ccccc1)c1ccc(-c2ccc([N+](=O)[O-])cc2)o1 was read as MPTP block 1, Calb FLC -16, Beta apoptosis -1 and Mdm2 MdmX PPI -2.
Cn1nnnc1Sc1ncnc2scc(-c3cccs3)c12 was read as CSC inhib 57, Beta apoptosis -84, Mdm2 MdmX PPI 98*, Mdm2 MdmX conf 90* and FLuc counter 56*.
CCC/C=C/c1ccc(CN2C(C(C)C)C(=O)N(Cc3cn(CCC4OCCO4)nn3)CCS2(=O)=O)cc1 (configuration not stated) was read as MPTP block -2.
CCN(CC)S(=O)(=O)c1ccc(OC)c(NC(=O)c2cc3c(=O)n4ccccc4nc3s2)c1 was read as CSC inhib -4, MPTP block 0, Calb FLC 5, Beta apoptosis 6, Mdm2 MdmX PPI 55* and Mdm2 MdmX conf 7.
CN1CCN(C2Cc3cc(F)ccc3Sc3ccc(Cl)cc32)CC1 (configuration not stated) was read as CSC inhib -11, MPTP block -5, Calb FLC 42, Beta apoptosis 13 and Mdm2 MdmX PPI 45.
`COc1cc(/C=C2\SC(=O)N(CCNC(=O)c3sc4cc(F)ccc4c3Cl)C2=O)cc(OC)c1OC` gave CSC inhib 33, MPTP block 1, Calb FLC 1, Beta apoptosis 8, Mdm2 MdmX PPI 54* and Mdm2 MdmX conf -10.
Cc1nc(C(=O)Nc2ccc(Cl)cc2)sc1C1(C)CC(c2cccc([N+](=O)[O-])c2)=NO1 (configuration not stated) was read as CSC inhib 5, MPTP block 1, Calb FLC -8, Beta apoptosis 14, Mdm2 MdmX PPI 61*, Mdm2 MdmX conf 36 and FLuc counter 47*.
For Cc1ccc(C)c(S(=O)(=O)N(C)C2CCS(=O)(=O)C2)c1 (configuration not stated) the results were CSC inhib -5, MPTP block 0, Calb FLC -1, Beta apoptosis -5 and Mdm2 MdmX PPI -21.
For CC(/C=N/NC(=O)c1cccc([N+](=O)[O-])c1)=C\c1ccccc1 the results were MPTP block 1, Calb FLC -4, Beta apoptosis 0, Mdm2 MdmX PPI 74* and Mdm2 MdmX conf -30.
